HCMV antiviral – human cytomegalovirus inhibition; HFF cells, HCMV-luciferase reporter, 72 h; active compounds read low; activity change, negative = inhibition, % at 57.5 µM; hit rate 4.5% among 410,000; in the data active = activity change below about -60%; inconclusive = no clear call, values can overlap the other calls; inactive = above about -39%
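Two compound doses tested in HFFs infected with HCMV-luciferase, MOI 1 PFU/cell, 72 h at 37C. Lysate luminescence read with OneGlo; data normalized against buffer-only and 10uM Salinomycin inhibitor controls.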
Sm TGR inh – inhibitors of Schistosoma mansoni thioredoxin glutathione reductase; Q962Y6; purified TGR, DTNB reduction, TNB absorbance 405 nm; Potency, µM (titrated, usually from 114 µM), without a hit: at the highest dose activity change, negative = inhibition, usual class: inhibitors; hit rate 3% among 360,000; AID 485364; note: potency is the fitted concentration of half-maximal effect; nearly all actives have a fitted effect of over 60% in size
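TGR 20 nM + NADPH 100 uM (dispensed conc.), cpd preinc 15 min RT; start with NADPH (500 uM addition) then DTNB (15 mM addition). Kinetic TNB absorbance, 405 nm filter. Four-parameter Hill fit across titration.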
FMDV inh – blocks foot and mouth disease virus | AID 1159524 | hit rate 1.2% among 410,000 | Potency, µM (titrated, usually from 57.9 µM), for the others: top-dose activity change, negative = inhibition, actives largely listed as inhibitors | FMDV antiviral cell-based qHTS; calls by dose curve; tested in HEK293T cells; note: read-out not given here; potency is the fitted concentration of half-maximal effect; nearly all actives have a fitted effect of over 45% in size
Tb PYK inh – T. brucei pyruvate kinase inhibition; Potency, µM (titrated, usually from 76.8 µM), without a hit: top-dose activity, negative = inhibition, usual class: inhibitors; Q57TT1; TbPYK enzyme, Kinase-Glo Plus ATP luminescence, 45 min; hit rate 0.12% among 410,000; note: potency is the fitted concentration of half-maximal effect; nearly all actives have a fitted effect of over 50% in size
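Luminescent Kinase-Glo Plus end-point after 45 min room-temperature reaction of T. brucei pyruvate kinase started with 130 uM ADP (final). Buffer TEA 50 mM pH 7.2 with KCl, MgCl2, BSA, Tween-20; titration-based qHTS with fitted concentration-effect curves.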
RE007 growth inh – less growth of the S. pombe RE007 Vpr strain; S. pombe RE007 Vpr strain, BacTiter-Glo ATP luminescence, 24 h; Potency, µM (highest dose often 92.2 µM), inactives show at the highest dose activity change, negative = less growth, actives largely listed as inhibitors; hit rate 0.21% among 360,000; AID 651644; active = well fitted falling curve with a large enough effect; inconclusive = small, poorly fitted or top-dose-only effect; inactive = no such curve, though single readings can be large or run the other way; note: potency is the fitted concentration of half-maximal effect; nearly all actives have a fitted effect of over 50% in size
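Fission yeast RE007 carrying one integrated HIV-1 vpr copy, seeded at OD 0.01 in PMG+AL medium with 23 nL pinned compound. Grown 24 h at 30 degrees; viability read by BacTiter-Glo luminescence after 5 min.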
FBPA Giardia inh – inhibitors of Giardia lamblia fructose-1,6-bisphosphate aldolase; hit rate 0.71% among 290,000; A8B2U2; purified Giardia FBPA; AID 2451; Potency, µM (series often up to 59.6 µM), for inactives: at the top dose activity, negative = inhibition, usual class: inhibitors; note: potency is the fitted concentration of half-maximal effect; nearly all actives have a fitted effect of over 55% in size
Target sequence (A8B2U2 whole entry, looked up): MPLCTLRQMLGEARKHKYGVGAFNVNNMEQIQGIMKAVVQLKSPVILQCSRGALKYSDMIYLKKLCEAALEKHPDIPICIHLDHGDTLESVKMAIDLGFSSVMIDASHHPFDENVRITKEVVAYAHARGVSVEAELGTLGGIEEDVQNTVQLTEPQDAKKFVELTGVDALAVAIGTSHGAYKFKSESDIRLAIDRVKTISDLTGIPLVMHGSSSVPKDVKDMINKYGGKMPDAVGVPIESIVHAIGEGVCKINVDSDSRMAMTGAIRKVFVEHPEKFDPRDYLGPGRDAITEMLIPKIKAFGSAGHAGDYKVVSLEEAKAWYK
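Giardia FBPA (40 nM reagent) was preincubated 10 min at RT with compound (up to 57.5 uM final), then substrate plus GAPDH/TPI/NAD/arsenate coupling system with diaphorase/resazurin was added; resorufin fluorescence (525/598 nm) was read after 20 min.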
* hit, by the source's call; ! = repeats disagree; [ ] = dose if it differs, or a comment. Shown are actives, neighbours in structure and some others; about 7.7% of the full set was active somewhere. Unless noted, calls come from the whole dose curve; as a rule, active = well fitted curve in the direction sought with a large enough effect; inconclusive = small, poorly fitted or top-dose-only effect, or another doubt; inactive = no such curve, though single readings can be large; an effect the other way counts as inactive or inconclusive. % is set by controls: 0 for no effect and ±100 for the full control effect.

COc1cccc(OCC(=O)NCCS(=O)(=O)N2CCN(c3ccccc3F)CC2)c1 was read as HCMV antiviral -17, Sm TGR inh -8%, FMDV inh 5% and Tb PYK inh -2%.
`Brc1ccc(Nc2c3c(nc4nncn24)CCC3)cc1` gave HCMV antiviral 4, Sm TGR inh 35µM*, FMDV inh inconclusive and Tb PYK inh -7%.
COc1ccc(Cl)cc1CN1C(=O)C(Cc2ccccc2)ON=C1C (stereo unspecified) was read as HCMV antiviral inconclusive, FMDV inh -19%, Tb PYK inh 5% and RE007 growth inh inactive.
Screening Cc1cccc(OCCn2c(-c3ccco3)nc3ccccc32)c1 returned HCMV antiviral 16, Sm TGR inh inconclusive, FMDV inh 30%, Tb PYK inh 0% and RE007 growth inh -19%.
Cc1nc(CC(=O)c2c(C)cc(O)cc2O)cs1 was read as HCMV antiviral -71*, Sm TGR inh -14%, Tb PYK inh -15%, RE007 growth inh 399% and FBPA Giardia inh -5%.
For Cc1ccc(N2CCN(C(=O)c3cccs3)CC2)cc1C the results were HCMV antiviral -8, Sm TGR inh 35µM*, FMDV inh 20%, Tb PYK inh 2%, RE007 growth inh -20% and FBPA Giardia inh 14%.
Screening Cc1ccc2nc(-c3cccc(NC(=O)c4cccc5c(Cl)cccc45)c3)oc2c1 returned HCMV antiviral 22, Sm TGR inh 8%, FMDV inh 38% and Tb PYK inh -3%.
Screening CCN(CC)S(=O)(=O)c1ccc2oc(SCC3CN=C(c4ccc(OC)cc4)S3)nc2c1 (stereo unspecified) returned HCMV antiviral -67*, Sm TGR inh 0%, FMDV inh inconclusive, Tb PYK inh -8%, RE007 growth inh 4% and FBPA Giardia inh 9%.
Screening COc1ccccc1NC(=O)c1c(N=Cc2c(O)ccc3ccccc23)cnn1C returned HCMV antiviral -89*, Sm TGR inh 50µM*, FMDV inh inconclusive, Tb PYK inh 2%, RE007 growth inh -12% and FBPA Giardia inh inconclusive.
Screening O=C([C@@H]1C[C@@H](Sc2nc3ccccc3[nH]2)CN1CC1CCCCC1)N1CCOCC1 returned FMDV inh 12%.
For O=c1cc(-c2ccccc2)[nH]n1-c1ccc([N+](=O)[O-])cc1 the results were HCMV antiviral -95*, Sm TGR inh 3%, FMDV inh inconclusive, Tb PYK inh 0%, RE007 growth inh -17% and FBPA Giardia inh 0%.
`Cc1c(O)nc(SCC(=O)Nc2cccc(C(F)(F)F)c2)n(-c2ccccc2)c1=O` gave HCMV antiviral -104*, Sm TGR inh 3%, FMDV inh -21%, Tb PYK inh 3% and RE007 growth inh 29%.
COc1cccc(-c2cc(=O)c3ccc(OC)cc3o2)c1 was read as FMDV inh 42% and FBPA Giardia inh 4%.
Screening CC(=O)c1ccc2noc(-c3ccc(Cl)cc3)c2c1 returned HCMV antiviral -62*, Sm TGR inh 28µM*, FMDV inh -21%, Tb PYK inh -2%, RE007 growth inh 3% and FBPA Giardia inh 2%.
For CCOCCc1nn2c(=O)cc(CSCC(=O)Nc3cc(C)cc(C)c3)nc2s1 the results were HCMV antiviral -62*, Sm TGR inh -12%, FMDV inh 1%, Tb PYK inh 0%, RE007 growth inh 8% and FBPA Giardia inh 3%.
For Cc1cc(=O)n(CCc2ccccc2)c(O)c1C#N the results were HCMV antiviral 5, Sm TGR inh inconclusive, FMDV inh 8%, Tb PYK inh -11%, RE007 growth inh -10% and FBPA Giardia inh inconclusive.
For Cc1ccc2nc3nc4ccc[nH]c4cc3c2c1 the results were FBPA Giardia inh -7%[12.9 µM].
O=C(N/N=C/c1ccc([N+](=O)[O-])cc1)c1cccc2cc[nH]c12 was read as HCMV antiviral -5, Sm TGR inh 8%, FMDV inh -4%, Tb PYK inh -3%, RE007 growth inh 12% and FBPA Giardia inh 3%.
For O=C(/C=C/c1ccco1)N(Cc1ccccc1)C1CCS(=O)(=O)C1 (stereo unspecified) the results were HCMV antiviral -4, Sm TGR inh 3.2µM*, FMDV inh 2%, Tb PYK inh 0%, RE007 growth inh -13% and FBPA Giardia inh -1%.
`COc1ccc(NC(=O)CSc2nc3ccccc3n2CC(=O)NCc2ccc(F)cc2)cc1` gave HCMV antiviral -37, Sm TGR inh -2%, FMDV inh -12% and Tb PYK inh -1%.
CCc1ccc(-n2c(=O)c3c4c(sc3n(CC(=O)NCCCOC)c2=O)CCC4)cc1 was read as HCMV antiviral 13, Sm TGR inh -4%, FMDV inh -14% and Tb PYK inh 0%.
Screening O=C(Nc1ccccc1F)c1ccc(C(=O)c2ccccc2)cc1 returned HCMV antiviral -72*, Sm TGR inh 15%, FMDV inh 48%, Tb PYK inh -1% and RE007 growth inh 0%.
O=S(=O)(NCCc1csc(-c2cccnc2)n1)c1cccc(F)c1 was read as HCMV antiviral -11, Sm TGR inh -22%, FMDV inh 4%, Tb PYK inh -1%, RE007 growth inh -19% and FBPA Giardia inh -1%.
`Cc1sc2ncnc(NCC(c3ccco3)N(C)C)c2c1C` (stereo unspecified) gave HCMV antiviral -4, Sm TGR inh 6%, FMDV inh -24%, Tb PYK inh 10%, RE007 growth inh -8% and FBPA Giardia inh 5%.
For Cc1nc(NC(=O)c2ccccc2)sc1C the results were HCMV antiviral 38, Sm TGR inh 0%, FMDV inh 61%, Tb PYK inh -4%, RE007 growth inh -12% and FBPA Giardia inh -11%.
For C[C@@H](NC(=O)[C@@H]1[C@@H](CO)[C@@H]2Cn3c(cccc3=O)[C@@H]2N1C(=O)C1CC1)c1ccccc1 the results were HCMV antiviral 1.

Assay outcomes from PubChem BioAssay.
